Assay outcomes deposited in PubChem BioAssay by several laboratories.
Shn3 3UTR inh: inhibitors of Schnurri-3 3'UTR reporter in osteoblasts | Clone20 osteoblast Shn3 3'UTR firefly luciferase, 24 h | inhibition, % at 12.5 µM | hit rate 0.52% among 360,000;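 active = mean inhibition of at least 75% with every replicate also reaching 75%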
HIF-2a inh: HIF-2a inhibition. AID 624352. hit rate 0.72% among 360,000. 786-0 RCC cells HIF-2a reporter, luciferase luminescence, overnight. inhibition, % at 18.8 µM;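 active = inhibition of the luminescence signal of 40% or more relative to plate controls, in a single-dose primary screen at 18.75 µM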
CF NFkB inh: inhibitors of cystic fibrosis induced NF-kB; inhibition, % at 5 µM; AID 588850; KKLEB NF-kB-GFP reporter, PAF-induced, GFP fluorescence overnight; hit rate 0.86% among 360,000;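 active = at least 50% inhibition at 5 µM, scaled per plate between neutral and stimulator controls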;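 also: PAF is a Pseudomonas aeruginosa culture filtrate used as stimulus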
TRPM1 prom inh: reduces MITF-dependent TRPM1 promoter luciferase signal. AID 488899. SK-MEL-5 TRPM1 promoter luciferase, 24 h. inhibition, % at 12.5 µM. hit rate 0.83% among 330,000;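 active = mean inhibition across replicates of 60% or more, whatever share of single replicates reaches that level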
KKLEB tox: reduces viability of KKLEB cystic fibrosis airway cells; AID 602141; activity change (cytotoxicity), % at 5 µM; KKLEB CF airway cells viability, ATPlite luminescence, overnight; hits give low values; cells stimulated with P. aeruginosa culture filtrate; hit rate 0.36% among 360,000;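 active = corrected activity change at or below -50% at 5 µM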
Peg3 prom inh: inhibitors of Peg3 promoter | AID 588405 | HeLa PEG-Prom luciferase reporter, luminescence, overnight | hit rate 1.7% among 360,000 | inhibition, % at 20 µM;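 active = inhibition of at least 50% at 20 µM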
CF NFkB inh conf: CF NF-kB inhibition confirmation, single concentration; inhibition, % at 5 µM; shares compounds with CF NFkB inh; hit rate 64% among 1,300; KKLEB CF airway cells, PAF-induced NF-kB-GFP fluorescence, overnight; in the data active = inhibition above about 40%;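 also: stimulus PAF is a Pseudomonas aeruginosa filtrate and not platelet activating factor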
Large screens that a line does not name were inactive (follow-up assays come after a bar, where shown). Sampled rows, rich in hits. Any-hit rate of the full collection: about 2.7%.

CC1(C)O[C@@H]2C[C@H]3[C@@H]4C[C@H](F)C5=CC(=O)C=C[C@]5(C)[C@H]4[C@@H](O)C[C@]3(C)[C@]2(C(=O)CO)O1	CF NFkB inh 68 | CF NFkB inh conf inactive
COc1ccc(CNc2nn3c(-c4cccc(C(=O)N(C)C)c4)cnc3s2)cc1	CF NFkB inh 84, Peg3 prom inh 56 (no result: TRPM1 prom inh) | CF NFkB inh conf 91
Cc1ccc(S(=O)(=O)Nc2cccc3ncccc23)cc1	none
CC1(C(=O)Nc2cnc3ccccc3c2)CCN1Cc1ccccc1Cl (stereo unspecified)	none (no result: TRPM1 prom inh)
CN(Cc1cnn(-c2ccc(F)cc2)c1)C(=O)[C@H]1O[C@@H](n2cnc3c(N)ncnc32)[C@H](O)[C@@H]1O	none (no result: TRPM1 prom inh)
CCOC(=O)C1(C)CCCN(C(=O)c2cccc(C#N)c2)C1 (stereo unspecified)	none (no result: TRPM1 prom inh)
CC(=O)c1cnc(N(C)C)s1	none
CCc1cc(-c2[nH]ncc2-c2ccc(OC)cc2)c(O)cc1O	CF NFkB inh 76, Peg3 prom inh 55 | CF NFkB inh conf 81
O=C(Nc1ccccc1)c1cc2ccccc2c(=O)s1	CF NFkB inh 62 | CF NFkB inh conf 68
Cc1cccc2c1NC(=O)/C2=C\C(=O)c1cccs1	HIF-2a inh 45, CF NFkB inh 74, Peg3 prom inh 74 | CF NFkB inh conf 47
CCOC(=O)CNS(=O)(=O)c1cc(-c2n[nH]c(=O)c3ccccc23)ccc1C	none
COC(=O)C1(C(=O)OC)c2cc3c(cc2CN(S(=O)(=O)c2ccc(C)cc2)C1CC(C)=O)OCO3 (stereo unspecified)	none (no result: Shn3 3UTR inh, CF NFkB inh, TRPM1 prom inh, KKLEB tox, Peg3 prom inh)
O=C(O)CCNc1ccc(NCCC(=O)O)c2c1C(=O)c1ccccc1C2=O	none
CC1=C(C(=O)OCc2ccc3c(c2)OCO3)C(c2ccc(O)c([N+](=O)[O-])c2)NC(=O)N1 (stereo unspecified)	CF NFkB inh 69 | CF NFkB inh conf 76
CS(=O)(=O)Nc1ccccc1C(=O)OCC(=O)NCc1cccs1	CF NFkB inh 51 | CF NFkB inh conf inactive
CCN(CC)CC(O)Cn1c2ccccc2c2ccccc21 (stereo unspecified)	none
O=C(Nc1nc2c(F)cc(F)cc2s1)c1ccc([N+](=O)[O-])o1	CF NFkB inh 86 (no result: TRPM1 prom inh) | CF NFkB inh conf inactive
COc1ccc(OC)c(N(CCN2C(=O)c3ccccc3C2=O)C(=O)CCl)c1	CF NFkB inh 62 (no result: TRPM1 prom inh) | CF NFkB inh conf 99
Cc1ccc(-c2ccc(CN3C(C(C)C)C(=O)N(Cc4cn(CCC5OCCO5)nn4)CCS3(=O)=O)cc2)c(C)c1 (stereo unspecified)	CF NFkB inh 65 (no result: TRPM1 prom inh) | CF NFkB inh conf inactive
CCOC(=O)C1=C(CC)Nc2ccccc2N=C1NC(=O)Nc1ccc(Cl)c(Cl)c1	CF NFkB inh 56.1 | CF NFkB inh conf 100.8
Cc1ccc(S(=O)(=O)Nc2ccccc2O)cc1	none (no result: Shn3 3UTR inh, CF NFkB inh, TRPM1 prom inh, KKLEB tox, Peg3 prom inh)
Cc1ccc(NC(=S)NC(=O)c2ccccc2)cc1NC(=S)NC(=O)c1ccccc1	CF NFkB inh 64 | CF NFkB inh conf inactive
Cc1ccc(CSc2nccc(-c3c(C)nc4ccccn34)n2)cc1	CF NFkB inh 50 (no result: TRPM1 prom inh) | CF NFkB inh conf 63
CC1C(=O)N(Cc2cn(Cc3ccco3)nn2)CCS(=O)(=O)N1Cc1ccc(-c2ccc(Cl)c(Cl)c2)cc1 (stereo unspecified)	CF NFkB inh 65 (no result: TRPM1 prom inh) | CF NFkB inh conf inactive
CC(C)C(=O)N1CCC1(C)C(=O)NCc1ccc(F)cc1Cl (stereo unspecified)	none (no result: TRPM1 prom inh)
O=C(NCC1CCCCC1)c1ccc2nc([C@@H]3O[C@H](CO)[C@@H](O)[C@H]3O)[nH]c2c1	none (no result: TRPM1 prom inh)
Nc1ccn([C@@H]2O[C@H](CO)[C@@H](O)[C@@H]2O)c(=O)n1	none
COc1cc(NCC2COc3c(ccc(OC)c3OC)C2=O)c([N+](=O)[O-])cc1OC (stereo unspecified)	none (no result: TRPM1 prom inh)
O=C(Nc1ccc(Br)c2ccccc12)c1ccc2ccccc2c1O	CF NFkB inh 54 | CF NFkB inh conf 73
CCC/C=C/c1ccc(CN2C(C(C)C)C(=O)N(Cc3cn(Cc4ccco4)nn3)CCS2(=O)=O)cc1 (stereo unspecified)	CF NFkB inh 52 (no result: TRPM1 prom inh) | CF NFkB inh conf 45
